# High-throughput results (PubChem BioAssay)
# JMJD2E inh – qHTS Assay for Inhibitors of Human Jumonji Domain Containing 2E (JMJD2E) | Lysine-specific demethylase 4E (Homo sapiens), B2RXH2 | JMJD2E catalytic domain, FDH-coupled NADH fluorescence (FDH is formaldehyde dehydrogenase) | Potency, µM (top dose mostly 57.1 µM), inactives show at the highest dose activity change, negative = inhibition, actives largely listed as inhibitors | 230,000 tested, 1.6% active;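 further: potency means the concentration at half of the fitted maximal effect; 0% = wells with enzyme and -100% = buffer wells without enzyme; nearly all actives have a fitted effect of over 50% in size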
# Target sequence (B2RXH2 1-337 limits assumed): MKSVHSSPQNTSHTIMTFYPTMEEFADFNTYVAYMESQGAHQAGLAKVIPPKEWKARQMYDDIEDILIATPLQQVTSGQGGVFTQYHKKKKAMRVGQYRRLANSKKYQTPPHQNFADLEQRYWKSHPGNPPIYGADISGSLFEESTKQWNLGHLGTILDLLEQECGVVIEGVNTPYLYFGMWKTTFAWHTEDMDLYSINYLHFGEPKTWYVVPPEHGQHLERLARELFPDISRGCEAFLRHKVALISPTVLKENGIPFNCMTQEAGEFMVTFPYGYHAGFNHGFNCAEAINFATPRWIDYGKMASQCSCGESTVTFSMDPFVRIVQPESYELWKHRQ
# HPGD inh – qHTS Assay for Inhibitors of HPGD (15-Hydroxyprostaglandin Dehydrogenase) | 150,000 tested, 4.3% active | AID 894, 2007 | purified HPGD, NADH fluorescence kinetic, PGE2 substrate | Potency, µM, for the others: at the highest dose activity change, negative = inhibition, usual class: inhibitors | 15-hydroxyprostaglandin dehydrogenase [NAD(+)] (Homo sapiens), P15428; further: potency means the concentration at half of the fitted maximal effect
# Target sequence (P15428 whole entry, looked up): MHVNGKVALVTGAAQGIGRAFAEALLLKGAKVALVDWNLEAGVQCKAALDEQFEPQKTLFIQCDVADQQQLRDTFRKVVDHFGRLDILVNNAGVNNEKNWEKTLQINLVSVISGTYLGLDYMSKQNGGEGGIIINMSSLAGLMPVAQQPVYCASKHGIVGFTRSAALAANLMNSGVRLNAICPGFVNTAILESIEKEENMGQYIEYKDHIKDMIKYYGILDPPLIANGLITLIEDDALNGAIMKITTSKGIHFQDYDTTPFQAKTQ
#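 NADH formation kinetics: reaction with 30 uM PGE2 and 1 mM NAD+ (final), 20 nM enzyme, Tris-HCl pH 8 with Tween 20, after 15 min compound preincubation at room temperature. Fluorescence change, last versus first of five reads.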
# PNC inhibitor – High Content Assay for Compounds that inhibit the Assembly of the Perinucleolar Compartment | activity change (PNC), negative = inhibition, % at 10 µM | PC3M PTB-GFP, PNC prevalence imaging, 16 h; hits give low values | 140,000 tested, 3.1% active;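 active means readout at or below -70, meaning at least 70% loss of cells showing the perinucleolar compartment, a nuclear body marking cancer cells; inconclusive means readout between -30 and a set limit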;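 further: plate controls were DMSO wells for no effect and camptothecin positive control wells for full effect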
#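 Compounds are pinned in duplicate onto adhered PC3M cells stably expressing GFP-tagged PTB and incubated 16 h at 37 C. Cells are then fixed, nuclei stained with Hoechst, and PNC-positive cells counted.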
# ALDH1A1 inh – qHTS Assay for Inhibitors of Aldehyde Dehydrogenase 1 (ALDH1A1); AID 1030, 2008; Aldehyde dehydrogenase 1A1 (Homo sapiens), P00352; Potency, µM (highest dose often 75.3 µM), for the others: top-dose activity, negative = inhibition, actives largely listed as inhibitors; Purified ALDH1A1, NADH fluorescence, propionaldehyde substrate; 220,000 tested, 7.3% active;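 further: potency means the concentration at half of the fitted maximal effect; plate controls were no enzyme wells and a reference inhibitor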
# Active calls of the source: *; ? = inconclusive; . = no result shown; [ ] = remark or other dose. Most compounds without a hit are left out; they make up all but 11% or so of the library. Unless noted, the call rests on the fitted dose curve; in most records, active means well fitted inhibition curve with a large enough effect (not every such curve was filed as active); inconclusive means small, poorly fitted or top-dose-only effect, or another doubt; inactive means no such curve, though single readings can be large or run the other way. Unless noted, on the % scale 0 is the no-effect control and ±100 the full control effect.
SMILES,JMJD2E inh,HPGD inh,PNC inhibitor,ALDH1A1 inh
COc1ccc2nc(SCC(=O)Nc3ccc4c(c3)CCC4)[nH]c2c1,-2%,-10%,8,11µM*
Nc1cccc2[nH]c(C(F)(F)F)nc12,-26%,.,.,3%
Cn1c(=O)[nH]c(=O)c2c1nc(N1CCOCC1)n2CCSc1nc2ccccc2[nH]1,0%,-10%,-4,4%
CCCCSc1nnc(-c2ccccc2NC(C)=O)c(=O)[nH]1,-1%,.,.,-5%
O=C(CSc1nc2ccccc2s1)N/N=C/c1ccc(C(=O)O)cc1,5%,.,.,3%
Cc1cccc(N(C(=O)Nc2ccc(Cl)cc2)C2=NCC(C)S2)n1 (configuration not stated),6%,.,.,6%
CCc1ccc(C(=O)COC(=O)c2ccc(Cl)nc2)cc1,1%,.,.,0%
CC(C)N(CC(=O)O)CC(=O)O,.,2%,.,?
O=C1CSC(=Nc2cc(Cl)ccc2Cl)N1,4%,10µM*,-17,1%
CC(C)c1ccc(NC(=O)c2csnn2)cc1,0%,?,-18,18µM*
N#Cc1c(/N=C/C=C/c2ccccc2)sc2c1CCCC2,?,22µM*,21,7.9µM*
CCO[C@H]1OC(C(=O)N2CCOCC2)=C[C@@H](C2CC2)[C@@H]1CCCO,16%,.,.,4%
CCC1(CC)NC(=O)N(CC(=O)Nc2sc3c(c2C(N)=O)CCC3)C1=O,?,?,27,22µM*
C/C(=N\NC(N)=S)c1ccc[nH]1,.,-8%,.,-10%[13.5 µM]
COc1ccc(C(C)=O)cc1CSc1nc2ccccc2c(=O)n1-c1ccccc1,-4%,-11%,?,?
O=C(CSc1nc2ccccc2s1)Nc1ccc(Cl)c(C(=O)O)c1,-11%,.,.,2.5µM*
C=CCN1CCN(C(c2cc(OC)ccc2OC)c2nnnn2CC2CCCO2)CC1 (configuration not stated),1%,-12%,?,28µM*
O=C(c1ccccc1)N1CN2CN(C(=O)c3ccccc3)CC([N+](=O)[O-])(C2)C1,8%,8%,40,11%
O=C(COC(=O)CNS(=O)(=O)c1ccc(F)c(F)c1F)Nc1ccc(OC(F)F)cc1,3%,-1%,?,-1%
Cc1ccc(NCCC(=O)c2ccc(Br)cc2)cc1,8%,-7%,-4,0.79µM*
Cc1nnc(SCc2ccc(Cl)c(Cl)c2)s1,13%,.,.,3%
CC(C)c1ccc(OCc2ccc(C(=O)O)o2)cc1,7.9µM*,.,.,.
CCOC(=O)c1sc2nc(CC(=O)OC)nc(N3CCN(c4ccc(OC)cc4)CC3)c2c1C,-5%,-11%,-100*,0.1µM*
O[C@@](CCN1CCCCC1)(c1ccccc1)[C@@H]1C[C@H]2C=C[C@@H]1C2,7%[25.5 µM],-2%,.,7%[20.9 µM]
CN(C)C(=O)c1ccc(NC(=O)c2ccccc2Sc2ccccc2C#N)cc1,11%,18µM*,34,-12%
SMILES,JMJD2E inh,HPGD inh,PNC inhibitor,ALDH1A1 inh
Cc1ccc(-c2csc3ncnc(Sc4nnc(CN5CCCCCC5=O)o4)c23)cc1,-8%,-27%,?,7.9µM*
O=C(Cc1coc2ccc3ccccc3c12)N1CCCC1,?,13µM*,3,?
CC(=O)Oc1oc(-c2ccccc2)nc1C=Nc1ccc(N(C)C)cc1,10%,.,.,0.56µM*
O=C(Nc1nccs1)c1ccc(COc2ccccc2Br)o1,-29%,-25%,-88*,2%
Cc1ccc2c(C)nc(Nc3nc(CSc4nnnn4-c4ccccc4)cc(=O)[nH]3)nc2c1,5%,-24%,?,4µM*
CCCC(c1cc(C(C)(C)C)c(O)cc1C)c1cc(C(C)(C)C)c(O)cc1C,.,-20%,.,7%[13.5 µM]
CCC(=O)N(CCC(Cc1ccccc1)c1ccc2c(c1)OCO2)Cc1ccccc1F (configuration not stated),-10%,-10%,34,?
CCOc1c2ccc(C(=O)NCCc3ccc(C)cc3)cc2nn1CC,?,?,-113*,?
O=C(Nc1nccs1)c1cc(-c2ccco2)nc2ccccc12,?,-30%,-89*,?
CCOc1ccc(N2C(=O)CC(Sc3nc(C)cc(C)c3C#N)C2=O)cc1 (configuration not stated),6%,-7%,18,14µM*
CC1CCc2nc3ccc(S(=O)(=O)N4CCC(C(=O)NC5CCCC5)CC4)cc3c(C(=O)O)c2C1 (configuration not stated),-22%,-25%,-8,40µM*
O=C(c1ccc(Oc2ccccc2)cc1)C1CCCN(C(=O)c2cnccn2)C1 (configuration not stated),-19%,.,.,.
O=C1OC2C[C@H]1[C@@H]1C(=O)N(Cc3ccccc3)CCC1C2I (some centres not stated),.,-11%,.,-21%
N#CCCn1cc(/C=C2\NC(=S)N(c3ccccc3)C2=O)c(-c2ccc(F)cc2)n1,-16%,.,.,25µM*
CCOc1cc(/C=C2/SC(=S)N(C)C2=O)ccc1Oc1ccc([N+](=O)[O-])cc1[N+](=O)[O-],-5%,.,.,0.4µM*
CCn1c(=O)cc(OCC(=O)Nc2ccc3c(c2)OCCO3)c2ccccc21,1%,-22%,5,?
CCN=C1S/C(=C\c2cc(OCC)c(O)cc2Br)C(=O)N1CC,-5%,-16%,?,0.89µM*
COc1cc2c(=O)n(Cc3ccccc3)c(=O)n(CC(=O)NCc3ccco3)c2cc1OC,?,?,-29,1.4µM*
CCOC(=O)N1CCN(C2CC(=O)N(c3ccc(Cl)c(Cl)c3)C2=O)CC1 (configuration not stated),1%,?,-100*,14µM*
O=C(Nc1ccc(N2CCOCC2)c(Cl)c1)c1ccc(Br)o1,1%,25µM*,-6,25µM*
NC(=S)c1ccc[n+]([C@@H]2O[C@@H](COP(=O)([O-])OP(=O)(O)OC[C@H]3O[C@@H](n4cnc5c(N)ncnc54)[C@H](OP(=O)(O)O)[C@H]3O)C(O)C2O)c1 (some centres not stated),?,?,.,28µM*
O=C(c1csnn1)N1CCC2(CC1)CCN(c1ccncc1)CC2,.,-3%,.,1%
Cn1/c(=N\NC(=O)c2ccccc2Cl)sc2ccccc21,-1%,.,.,-2%
O=C(NCc1ccc(F)cc1)c1cnn2ccccc12,?,3%,-84*,?
COCCCNC(=O)c1ccc2c(=O)n(Cc3ccc4c(c3)OCO4)c(=S)[nH]c2c1,7%,-19%,10,6%
SMILES,JMJD2E inh,HPGD inh,PNC inhibitor,ALDH1A1 inh
N#Cc1cc2cc3c(cc2nc1NCCNC(=S)NCCCN1CCOCC1)OCO3,-2%,.,.,?
CCn1cc(/C=N/NC(=O)c2ccc3c(c2)OCO3)cn1,-5%,-4%,66,7%
CC(Oc1ccc(O)cc1)(P(=O)(O)O)P(=O)(O)O,1.6µM*,1%,.,0%
Nc1nonc1-n1nnc(C(=O)c2ccccc2)c1-c1ccccc1,0%,-12%,?,2.8µM*
COCCCn1c(=O)/c(=C\c2ccccc2OC(F)F)s/c1=C(/C#N)C(=O)NCCOC,3%,.,.,.
COc1cc(OC)c(C(=O)NCCCn2ccnc2)cc1OC,-2%,.,.,2%
O=C(NCc1cccs1)C1CCN(S(=O)(=O)c2cccc3cccnc23)CC1,3%,-2%,3,8%
